Our source for the composite z-score values is PubChem BioAssay.

Chain of Neurogenic locus notch homolog protein 3 (Homo sapiens) (Q9UM47 whole entry, looked up): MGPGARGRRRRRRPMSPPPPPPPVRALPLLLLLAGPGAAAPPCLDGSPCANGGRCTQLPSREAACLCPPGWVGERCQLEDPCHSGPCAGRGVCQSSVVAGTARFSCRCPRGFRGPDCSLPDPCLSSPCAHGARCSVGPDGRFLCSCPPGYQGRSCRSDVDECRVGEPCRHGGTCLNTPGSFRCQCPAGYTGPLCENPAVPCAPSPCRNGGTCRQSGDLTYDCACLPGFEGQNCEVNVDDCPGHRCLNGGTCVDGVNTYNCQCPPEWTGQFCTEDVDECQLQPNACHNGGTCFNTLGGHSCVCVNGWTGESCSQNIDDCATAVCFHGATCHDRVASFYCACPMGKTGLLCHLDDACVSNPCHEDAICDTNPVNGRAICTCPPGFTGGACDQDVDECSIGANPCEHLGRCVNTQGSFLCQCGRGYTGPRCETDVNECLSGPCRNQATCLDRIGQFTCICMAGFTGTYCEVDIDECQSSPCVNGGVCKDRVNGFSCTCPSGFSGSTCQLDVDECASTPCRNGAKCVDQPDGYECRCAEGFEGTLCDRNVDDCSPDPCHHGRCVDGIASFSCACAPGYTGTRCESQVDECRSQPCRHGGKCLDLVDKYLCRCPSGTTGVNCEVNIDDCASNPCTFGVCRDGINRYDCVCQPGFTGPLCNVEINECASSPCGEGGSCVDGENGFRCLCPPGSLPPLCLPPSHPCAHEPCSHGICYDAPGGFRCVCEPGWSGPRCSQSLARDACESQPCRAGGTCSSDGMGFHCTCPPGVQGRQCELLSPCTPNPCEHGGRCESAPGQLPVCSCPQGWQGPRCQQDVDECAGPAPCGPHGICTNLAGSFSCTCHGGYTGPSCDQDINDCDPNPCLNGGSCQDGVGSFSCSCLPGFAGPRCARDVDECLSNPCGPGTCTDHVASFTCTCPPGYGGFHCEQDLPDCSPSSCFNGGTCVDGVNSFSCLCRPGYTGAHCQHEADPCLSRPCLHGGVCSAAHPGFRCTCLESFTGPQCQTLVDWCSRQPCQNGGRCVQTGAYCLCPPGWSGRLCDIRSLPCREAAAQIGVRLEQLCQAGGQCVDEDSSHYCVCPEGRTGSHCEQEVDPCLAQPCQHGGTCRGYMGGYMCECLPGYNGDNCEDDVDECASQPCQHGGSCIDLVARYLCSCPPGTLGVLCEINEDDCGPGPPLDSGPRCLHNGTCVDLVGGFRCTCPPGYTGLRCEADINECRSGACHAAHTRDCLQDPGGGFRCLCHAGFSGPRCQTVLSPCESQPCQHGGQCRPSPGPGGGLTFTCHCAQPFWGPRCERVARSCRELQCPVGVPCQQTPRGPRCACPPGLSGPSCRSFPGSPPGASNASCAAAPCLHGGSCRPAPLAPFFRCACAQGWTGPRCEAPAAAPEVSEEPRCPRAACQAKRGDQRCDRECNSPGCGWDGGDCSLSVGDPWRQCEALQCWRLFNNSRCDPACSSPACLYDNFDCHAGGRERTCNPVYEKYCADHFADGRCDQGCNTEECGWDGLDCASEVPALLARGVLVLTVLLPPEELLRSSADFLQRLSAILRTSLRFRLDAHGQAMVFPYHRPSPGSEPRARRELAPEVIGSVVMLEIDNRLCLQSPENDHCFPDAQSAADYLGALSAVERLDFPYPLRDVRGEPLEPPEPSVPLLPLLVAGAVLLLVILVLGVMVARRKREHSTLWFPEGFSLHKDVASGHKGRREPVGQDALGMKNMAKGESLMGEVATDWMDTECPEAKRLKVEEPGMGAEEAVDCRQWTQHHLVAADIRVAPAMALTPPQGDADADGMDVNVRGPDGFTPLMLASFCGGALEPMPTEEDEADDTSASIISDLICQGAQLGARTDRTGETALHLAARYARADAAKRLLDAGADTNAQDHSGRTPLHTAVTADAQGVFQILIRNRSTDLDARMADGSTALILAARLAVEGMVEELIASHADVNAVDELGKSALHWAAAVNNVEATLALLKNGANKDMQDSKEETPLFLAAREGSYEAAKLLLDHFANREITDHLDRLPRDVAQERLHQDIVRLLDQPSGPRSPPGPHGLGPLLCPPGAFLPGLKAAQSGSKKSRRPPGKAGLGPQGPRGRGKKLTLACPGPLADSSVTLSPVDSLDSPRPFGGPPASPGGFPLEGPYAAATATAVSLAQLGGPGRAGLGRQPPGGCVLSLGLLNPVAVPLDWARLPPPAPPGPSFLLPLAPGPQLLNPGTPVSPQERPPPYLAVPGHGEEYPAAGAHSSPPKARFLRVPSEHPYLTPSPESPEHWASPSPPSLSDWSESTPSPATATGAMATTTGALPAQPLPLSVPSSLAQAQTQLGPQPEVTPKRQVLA

The test has as its target Neurogenic locus notch homolog protein 3 (Homo sapiens) (UniProt Q9UM47). The experiment in a line: NOTCH3 binders on small-molecule microarray, primary screen, biochemical, 635/667 nm fluorescence (AID 1096). Conditions: NOTCH3 binding, 635 nm fluorescence, higher = more signal.
`CC1CC/C=C\[C@H]2OC34C=CCN(C(C)(C)C)C(=O)[C@H]3N(CCCCCO)C(=O)[C@@H]4C2C(=O)O1` (stereo not given in full) registered a composite z-score of -0.284.

As to `COc1cc(NN2C(C(O)c3cc(OC)c(OC)c(OC)c3)C=CC3C(=O)N(C)C(=O)C32)cc(OC)c1OC` (stereo not given), the composite z-score came to 1.06.

As for `[N-]=[N+]=NCc1ccccc1[C@H]1OC(c2ccc(OCCCO)cc2)=N[C@@]1(Cc1ccccc1N=[N+]=[N-])C(=O)NCC(O)CO` (stereo not given in full), the composite z-score was 1.09.

As to `C=C(COC)/C(=C/C[C@H](OC(=O)c1ccncc1)c1ccccc1OCCO)c1cc(C(=O)OC)ccc1OC`, the composite z-score worked out at 1.04.

`CC(C)=C1C(=O)C(c2ccccc2)=C2CN3C(=O)N(CCc4ccccc4)C(=O)[C@]3(Cc3ccc(C(F)(F)F)cc3)[C@H]21`: the composite z-score stood at 0.245.

In the case of `NCCCCCCNC(=O)[C@@H]1C[C@@H]2C(=O)N[C@@H](CCCCN)C(=O)N2[C@@H]1c1ccc(O)cc1`, the composite z-score was 0.549.

Regarding `CC(C)[Si](C#CCCCC#N)(O[C@H](c1ccccc1)c1cn(Cc2ccccc2)nn1)C(C)C`, the composite z-score stood at 1.09.

Consider `CC(C)c1ccc(NN2C(C(O)c3ccc(C#N)cc3)C=CC3C(=O)N(c4ccccc4)C(=O)C32)cc1` (stereo not given), for which the composite z-score worked out at 1.07.

`COC(=O)[C@]1(CCS(=O)(=O)c2ccccc2)N=C(c2ccc(OCCCO)cc2)O[C@@H]1c1ccccc1N=[N+]=[N-]` gave a composite z-score of 1.04.

In the case of `C=C[C@H](C)[C@H](OC(=O)Nc1ccc(SC)cc1)c1ccc(OCCO)cc1`, the composite z-score was found to be 0.862.

In turn, `Cc1ccc(S[C@]2(C(=O)NCC(F)(F)F)CC(=O)N(Cc3cc(C(F)(F)F)cc(C(F)(F)F)c3)[C@@H]2c2ccc(CO)cc2)cc1` showed a composite z-score of -0.133.

In the case of `O=C1OCCC=C[C@H]2OC34C=CCN(c5ccc6ccccc6c5)C(=O)[C@H]3N(CCCO)C(=O)[C@@H]4C12` (stereo not given in full), the composite z-score is -1.19.

`O=C1O[C@H](c2ccccc2)[C@H](c2ccccc2)N2[C@H]1[C@@H](C(=O)O)[C@]1(C(=O)Nc3ccc(C#CCCO)cc31)[C@H]2c1ccccc1OCCO` came in with a composite z-score of 0.116.

With `COC(=O)[C@@]1(Cc2ccc(F)cc2)[C@H]2c3cc(C(=O)N4CCCC4)n(CCc4c[nH]c5ccccc45)c3C[C@H]2CN1C(=O)c1ccccc1`, the composite z-score came to 1.01.

`[N-]=[N+]=Nc1ccccc1C[C@]1(C(=O)N2CCOCC2)COC(c2ccc(OCCCO)cc2)=N1` returned a composite z-score of 1.06.

`C=CCN1C(=O)[C@]2(CCC(=O)OC(C)(C)C)N=C(c3ccc(OCCCO)cc3)O[C@@H]2c2ccccc21` registered a composite z-score of 0.772.

In turn, `O=C1OCCC=C[C@H]2OC34C=CCN(Cn5nnc6ccccc65)C(=O)[C@H]3N(CCCO)C(=O)[C@@H]4C12` (stereo not given in full) yielded a composite z-score of -0.99.

The molecule `COCCOC(=O)N1C(=O)[C@@]2(c3ccccc31)[C@H](c1ccc(O)cc1)N1[C@H](c3ccccc3)[C@H](c3ccccc3)OC(=O)[C@H]1[C@@H]2C(=O)N1CCN(c2ncccn2)CC1` came in with a composite z-score of 0.855.

`Cc1ccc(S[C@]2(C(=O)NCC(F)(F)F)CC(=O)N(Cc3cc(C(F)(F)F)cc(C(F)(F)F)c3)[C@@H]2c2ccc(CO)cc2I)cc1` showed a composite z-score of -1.32.

In turn, `C#CCN([C@@H](Cc1ccccc1)C(=O)OC)[C@@H](/C=C/C1CC1)[C@H](O)Cc1ccccc1` came in with a composite z-score of -0.525.

As for `CC(C)C(CO)N1C(=O)[C@@H]2[C@H]3C(=O)OCC=C[C@H]3OC23C=CCN(c2ccc(Cl)cc2)C(=O)[C@@H]13` (stereo not given in full), the composite z-score was -0.271.

In turn, `COC(=O)[C@@]1(Cc2ccc(F)cc2)[C@H]2c3cc(C(=O)N4CCCC4)n(Cc4ccc(C)c(F)c4F)c3C[C@H]2CN1C(=O)c1ccccc1` yielded a composite z-score of -0.338.

`COc1ccccc1CN1C(=O)c2ccccc2[C@](Cc2ccccc2I)(C(=O)O)[C@@H]1c1ccc(CO)cc1` yielded a composite z-score of 1.

Molecule `COc1ccc([C@H]2OC[C@@H]3C[C@H](Cc4ccccc4)C(=O)N32)cc1` registered a composite z-score of 0.363.

Regarding `COCCOC(=O)N1C(=O)[C@@]2(c3cc(C#CC4(O)CCCCCC4)ccc31)[C@H](c1ccc(O)cc1)N1[C@H](c3ccccc3)[C@H](c3ccccc3)OC(=O)[C@H]1[C@@H]2C(=O)N1CCN(c2ncccn2)CC1`, the composite z-score was determined as 0.987.

Molecule `CCCC1(C(=O)OC)C=C2C(=C(C)C(=O)C2C)CN1` (stereo not given) returned a composite z-score of -0.0768.

For `COc1cc(NN2C(C(O)c3ccco3)C=CC3C(=O)N(C)C(=O)C32)cc(OC)c1OC` (stereo not given), the composite z-score is -0.254.

`CCCNC(=O)[C@@H]1c2ccccc2C(=O)N(Cc2ccc(OC(F)(F)F)cc2)[C@H]1c1ccc(CO)cc1` returned a composite z-score of 0.0529.

On to `C=CC[C@@H](OC(=O)Nc1ccc(OC)cc1)c1ccc(O)c(F)c1`, for which the composite z-score was -0.6.

Take `CCCC[C@@H](O)C1=C(COC)C[C@H]2C(=O)N(Cc3ccccc3)C(=O)[C@H]2[C@H]1CO`: the composite z-score was 0.788.
